Potency and affinity values are given separately.
Legend:
Klebsiella pneumoniae = details: Concentration 32 ug.mL-1; ASSAY_TEST Inhibition of Bacterial Growth; detection method Absorption (OD600); MEDIA CAMHB; plate type 384well; NBS; CORNING #3640; time 18 hr
Candida albicans = details: 32 ug/mL
Cryptococcus neoformans = details: Concentration 32 ug.mL-1; ASSAY_TEST Inhibition of Fungal Growth; detection method Resazurin; Absorption (OD600-OD570); plate type 384well; NBS; CORNING #3640

SMILES | Inhibition (Klebsiella pneumoniae) | Inhibition (Candida albicans) | Inhibition (Cryptococcus neoformans)
COc1ccc2c(c1)CCC(=Cc1cccnc1Cl)C2=O | 12.5% | 3.75% | -15.01%
CC(C)(C)OC(=O)N1CC(=Cc2ccoc2)C(=O)/C(=C/c2ccoc2)C1 | 21.57% | 14.2% | -84.77%
COc1ccc2c(c1)C(=O)C(=Cc1ccoc1)CC2 | 17.88% | 8.42% | -57.68%
COc1ccc2c(c1)C(=O)C(=Cc1cccnc1OC)CC2 | 14.75% | 2.73% | -33.37%
COc1ccc2c(c1)CCC(=Cc1ccc(OC)nc1)C2=O | 13.52% | 3.72% | -60.31%
COc1ccc2c(c1)C(=O)C(=Cc1cccnc1Cl)CC2 | 12.62% | 6.91% | -40.92%
COc1ccc2c(c1)C(O)C(=Cc1cccnc1Cl)CC2 (stereo not drawn) | 10.57% | 15% | -69.16%
COc1ccc2c(c1)C(=O)C(=Cc1ccccn1)CC2 | 11.4% | 3.51% | -7.78%
COc1cccc2c1CCC(=Cc1ccco1)C2=O | 9.39% | 2.23% | 7.54%
COc1ccc2c(c1)CCC(=Cc1ccoc1)C2=O | 11.83% | 5.64% | -36.87%
COc1ccc2c(c1)C(=O)C(=Cc1cnccc1OC)CC2 | 13.46% | 2.37% | -28.9%
COc1ccc2c(c1)CCC(=Cc1cncc(Br)c1)C2=O | 10.09% | 4.95% | -1.36%
COc1ccc2c(c1)C(=O)C(=Cc1cccc(C=C3CCc4ccc(OC)cc4C3=O)c1)CC2 | 10.58% | 2.22% | -34.17%
COc1ccc2c(c1)CCC(=Cc1ccccn1)C2=O | 8.96% | 0.77% | -41.47%
COc1cccc2c1CCC(=Cc1cccc(C=C3CCc4c(OC)cccc4C3=O)c1)C2=O | 0.44% | 12.4% | -91.11%
Cc1ccc(C=C2CN(C(=O)OC(C)(C)C)C/C(=C\c3ccc(C)cc3C)C2=O)c(C)c1 | 13.54% | -1.7% | -52.76%

SMILES | Inhibition (Klebsiella pneumoniae) | Inhibition (Candida albicans) | Inhibition (Cryptococcus neoformans)
COc1ccc2c(c1)CCC(=Cc1ccco1)C2=O | 10.81% | 4.52% | -43.38%
COc1ccc2c(c1)C(=O)C(=Cc1cccnc1Cl)CC2.Cl | 17.3% | 3.54% | -54.29%
COc1ccc2c(c1)CCC(=Cc1cccnc1)C2=O | 16.02% | 2.52% | -44.32%
COc1ccc2c(c1)CCC(=Cc1ccncc1)C2=O | 14.05% | 2.55% | -80.91%
COc1cccc2c1CCC(=Cc1ccoc1)C2=O | 11.44% | 10.1% | -46.61%
COc1ccc2c(c1)CCC(=Cc1cccnc1Br)C2=O | 13.02% | 3.93% | -19.45%
COc1ccc2c(c1)C(=O)C(=Cc1cccnc1)CC2 | 13.34% | 3.76% | 20.35%
COc1ccc2c(c1)C(=O)C(=Cc1cncc(Br)c1)CC2 | 11.33% | 3.19% | -18.22%
COc1cc2c(cc1OC)C(=O)C(=Cc1ccco1)CC2 | 12.89% | 36.5% | -192.19%
COc1ccc2c(c1)CCC(=Cc1cnccc1OC)C2=O | 11.4% | -0.18% | -48.3%
COc1ccc2c(c1)C(=O)C(=Cc1cccnc1Br)CC2 | 8.16% | 1.26% | -14.82%
COc1ccc2c(c1)C(=O)C(=Cc1ccco1)CC2 | 14.42% | 6.5% | -54.58%
CC(C)(C)OC(=O)N1CC(=Cc2ccco2)C(=O)/C(=C/c2ccco2)C1 | 8.12% | 19.9% | -64.29%
COc1ccc(/C=C/C(=O)c2ccc(OCc3ccc(Br)cc3)cc2)cc1OC | 12.55% | 14.1% | -82.08%
COc1cc2c(cc1OC)C(=O)C(=Cc1ccoc1)CC2 | 14.64% | 20% | -157.54%
